Inconclusive results are not listed. Unmarked numbers belong to inactive results. Activity calls are given as the source filed them. Calls follow the shape of the dose curve; as a rule, active = well fitted inhibition curve with a large enough effect; inconclusive = small, poorly fitted or top-dose-only effect; inactive = flat fitted curve, though single readings scatter.
Assay: P-glycoprotein substrates identified in KB-8-5-11 adenocarcinoma cell line, qHTS therapeutic library screen (AID 1346987); also: nearly all actives have a fitted effect of over 65% in size
Conditions: KB-8-5-11 (P-gp overexpressing) viability, CellTiter-Glo, 72 h; series mostly up to 44.5 µM; activity change, negative = cytotoxicity: at the top concentration
Outline: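 KB-8-5-11, a colchicine-selected P-gp-overexpressing KB-3-1 subline, was grown without colchicine for the assay. Cells were seeded at 500 cells/well, dosed in concentration-response and incubated 72 h at 37 degree C, 5% CO2. Viability was read by CellTiter-Glo luminescence.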
% is scaled to controls: 0 for no effect and ±100 for the full control effect; potency is read from the fitted curve at half-maximal effect.

Row | Compound | Potency | outcome | activity change, negative = cytotoxicity
1 | C[C@@H](N[C@H]1CCCC[C@@H]1NC(=O)c1ccc(Cl)cc1)c1cccc2ccccc12 | 23.1 µM (active) | – | –
2 | CCn1c(-c2nonc2N)nc2c(C#CCO)ncc(OCCCN)c21 | – | inactive | –
3 | CCO[C@H]1CN(C2CCC(O)(c3ccc4c(c3)OCO4)CC2)C[C@@H]1NC(=O)CNC(=O)c1cccc(C(F)(F)F)c1 (stereo not given in full) | – | – | -4%
4 | CC(C)CCCCC(=O)N[C@@H](CO)C(=O)N[C@@H](CC(C)C)C(=O)[C@@]1(CO)CO1 | – | – | 9.93%
5 | COc1ccc(C2(CNC(=O)c3ccc(NC(=O)c4ccco4)cc3)CCOCC2)cc1 | – | – | -5.93%
6 | COc1c(CCC(=O)O)cccc1O[C@@H]1O[C@H](CO)[C@@H](O)[C@H](O)[C@H]1O | – | inactive | –
7 | C=C1C(=O)O[C@@H]2[C@H]3C(C)=CC(=O)C3=C(C)CC[C@@H]12 | 14.6 µM (active) | – | –
8 | C[C@@H]1O[C@@H](O[C@H]2[C@H](OC(=O)[C@]34CCC(C)(C)C[C@H]3C3=CCC5[C@@]6(C)C[C@H](O)[C@H](O[C@@H]7O[C@H](CO)[C@@H](O)[C@H](O)[C@H]7O)[C@](CO)(C(=O)O)C6CC[C@@]5(C)[C@]3(C)C[C@H]4O)OC[C@H](O)[C@@H]2O)[C@H](O)[C@H](O)[C@H]1O[C@@H]1OC[C@@H](O)[C@H](O[C@@H]2OC[C@](O)(CO)[C@H]2O)[C@H]1O (stereo not given in full) | 2.45 µM (active) | – | –
9 | C=CC(C)(C)C12CC3C(=O)N4C(CC5(C(C)(C)C=C)c6ccccc6NC45)C(=O)N3C1Nc1ccccc12 (stereo not given) | – | – | -12% [at 17.3 µM]
10 | CCNc1nc(Nc2cc(F)c(C(=O)N3CCOCC3)cc2OC)ncc1C(F)(F)F | 9.2 µM (active) | – | –

Reference: PubChem BioAssay (NCATS)
